Screening data from PubChem BioAssay.
Rows were chosen to be rich in hits. Some 0.44% of all compounds tested hit in one or more screens of this group.
EPAC1 agonist – EPAC1 (human) agonism | AID 720707 | hit rate 0.073% among 360,000 | Potency, µM (top dose mostly 154 µM), hits mostly activators | O95398 | EPAC1 agonist qHTS, biochemical assay; response scale: 100% = response to 6.5 mM cAMP; also: nearly all actives have a fitted effect of over 60% in size
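Compounds were pinned as a concentration titration into mixtures of EPAC1 (100 nM), BODIPY-GDP-loaded Rap1B (250 nM) and GDP (50 uM). After 5 min at room temperature, fluorescence was followed for 30 min; activity was scaled to 6.5 mM cAMP.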
EPAC2 antagonist – blocks human EPAC2 exchange factor; Potency, µM (titrated, usually from 114 µM), actives largely listed as inhibitors; hit rate 0.18% among 360,000; AID 720708; EPAC2 GEF exchange of Rap1B-BODIPY-GDP, fluorescence; also: nearly all actives have a fitted effect of over 45% in size
USP1 inh – inhibitors of human USP1/UAF1 deubiquitinase; recombinant USP1/UAF1, Ub-Rhodamine cleavage fluorescence; Potency, µM (doses to about 57.1 µM), most hits filed as inhibitors; hit rate 0.23% among 390,000; also: nearly all actives have a fitted effect of over 60% in size
Target sequence (O94782 whole entry, looked up): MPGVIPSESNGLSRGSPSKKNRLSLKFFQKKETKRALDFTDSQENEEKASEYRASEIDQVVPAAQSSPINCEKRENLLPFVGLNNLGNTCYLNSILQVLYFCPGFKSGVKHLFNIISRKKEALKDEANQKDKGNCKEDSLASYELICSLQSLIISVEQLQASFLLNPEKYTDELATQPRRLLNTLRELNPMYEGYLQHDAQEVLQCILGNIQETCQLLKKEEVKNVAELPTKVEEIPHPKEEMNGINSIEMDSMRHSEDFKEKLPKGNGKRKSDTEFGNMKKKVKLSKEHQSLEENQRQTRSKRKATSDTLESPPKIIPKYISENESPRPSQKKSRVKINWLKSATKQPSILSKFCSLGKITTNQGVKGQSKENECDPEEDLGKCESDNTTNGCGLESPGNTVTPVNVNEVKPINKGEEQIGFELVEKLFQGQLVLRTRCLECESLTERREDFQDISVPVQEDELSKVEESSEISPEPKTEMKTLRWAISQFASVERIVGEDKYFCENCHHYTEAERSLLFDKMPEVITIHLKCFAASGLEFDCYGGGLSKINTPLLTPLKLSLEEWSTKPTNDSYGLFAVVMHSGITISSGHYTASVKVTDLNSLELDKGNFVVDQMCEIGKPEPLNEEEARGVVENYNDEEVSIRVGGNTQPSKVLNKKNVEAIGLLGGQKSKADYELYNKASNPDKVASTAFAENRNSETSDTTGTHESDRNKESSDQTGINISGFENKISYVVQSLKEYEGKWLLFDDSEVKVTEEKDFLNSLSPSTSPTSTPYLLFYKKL
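1 nM enzyme complex + cpd, 15 min RT; start with Ub-Rho 150nM final; kinetic fluorescence ex 480/em 540, 6 reads q60 s. Buffer 50mM HEPES pH 7.8, 0.5mM EDTA, 0.1 mg/ml BSA, 1mM TCEP, 0.01% Tween-20.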
EPAC2 ag – agonists of human EPAC2 (RAPGEF4); Q8WZA2; EPAC2 activation, biochemical qHTS; response scale: 100% = 6.5 mM cAMP response; Potency, µM (series often up to 154 µM), usual class: activators; hit rate 0.079% among 360,000; AID 720711; also: nearly all actives have a fitted effect of over 50% in size
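In this primary screen, activation is scored as increased exchange of BODIPY-GDP from Rap1B by 100 nM EPAC2, with 50 uM GDP as competitor. Signal is normalized to the 6.5 mM cAMP agonist control.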
EPAC1 antag – EPAC1 (human) antagonism; O95398; hit rate 0.14% among 360,000; EPAC1 GEF assay, Rap1b-BODIPY-GDP exchange fluorescence; AID 720709; Potency, µM (highest dose often 115 µM), actives largely listed as inhibitors; also: nearly all actives have a fitted effect of over 50% in size
Large screens that a line does not name were inactive. Calls follow the shape of the dose curve; as a rule, active = well fitted curve in the direction sought with a large enough effect; inconclusive = small, poorly fitted or top-dose-only effect, or another doubt; inactive = no such curve, though single readings can be large; an effect the other way counts as inactive or inconclusive.

COc1ccc(NC(=O)c2c(-c3ccc(C)cc3)nnc3ccccc23)c(OC)c1	none (no result: EPAC1 agonist, EPAC2 antagonist, EPAC2 ag, EPAC1 antag)
CCOC(=O)c1sc(=S)n(-c2ccc(OC)cc2)c1C	none
CN(C)c1ccc(/C=C2\SC(=S)N(Nc3ncc(C(F)(F)F)cc3Cl)C2=O)cc1	EPAC1 agonist 112µM, USP1 inh 25µM, EPAC2 ag 112µM
CCN(CC)Cc1c(O)ccc2c1O/C(=C\C=C\c1ccccc1)C2=O	EPAC1 agonist inconclusive, USP1 inh 32µM
CC(C)=CCC1=C(OCC(=O)O)C(=O)c2ccccc2C1=O	EPAC2 antagonist inconclusive, USP1 inh 10µM, EPAC1 antag inconclusive
Cc1ccc(-n2nc3c(=O)n(CC(=O)Nc4ccccc4F)nc(C)c3c2C)c(C)c1	none (no result: EPAC1 agonist, EPAC2 antagonist, EPAC2 ag, EPAC1 antag)
CS(=O)(=O)Oc1ccc2c(c1)O/C(=C\C=C\c1ccccc1)C2=O	none
NC(=O)C1CCN(C2=C(Cl)C(=O)c3ccccc3C2=O)CC1	USP1 inh 32µM
COc1ccc(CCNC(=O)Cn2c(C)c3cnn(-c4ccccc4)c(=O)c3c2C)cc1OC	none (no result: EPAC1 agonist, EPAC2 antagonist, EPAC2 ag, EPAC1 antag)
Cn1cnc(S(=O)(=O)N2CCCC(C(=O)NCc3ccccc3Cl)C2)c1 (configuration not stated)	none (no result: EPAC1 agonist, EPAC2 antagonist, EPAC2 ag, EPAC1 antag)
CCOc1cc(/C=C2\SC(=O)N(CC(=O)Nc3ccccc3F)C2=O)cc([N+](=O)[O-])c1O	EPAC2 antagonist inconclusive, EPAC1 antag inconclusive
COc1cc(CNn2cnnc2)ccc1OCC(=O)NC(C)(C)C	EPAC2 ag 10µM
COc1ccc(-n2c(SCC(=O)N3CCc4ccccc43)nc3c([nH]c4ccccc43)c2=O)cc1	none (no result: EPAC1 agonist, EPAC2 antagonist, EPAC2 ag, EPAC1 antag)
CCOc1ccccc1CNc1ccc(O)cc1	USP1 inh 16µM, EPAC1 antag 4.5µM
O=C(NCCCc1nc2ccccc2n1Cc1ccc(Cl)cc1Cl)c1ccco1	none (no result: EPAC1 agonist, EPAC2 antagonist, EPAC2 ag, EPAC1 antag)
CCOc1ccc(/C=C/C(=O)c2c(O)c3ccccc3oc2=O)cc1	EPAC1 agonist 100µM
COc1cccc2c1C(=O)c1c(O)c3c(c(O)c1C2=O)C[C@@](O)(C(=O)CO)C[C@@H]3OC1CC(N)C(O)C(C)O1 (some centres not stated)	EPAC1 agonist inconclusive, USP1 inh inconclusive
CCc1ccc(-n2nc(CO)c(C(=O)NC)n2)cc1	none (no result: EPAC1 agonist, EPAC2 antagonist, EPAC2 ag, EPAC1 antag)
Clc1ccccc1C(c1ccccc1)(c1ccccc1)n1ccnc1	EPAC2 antagonist 14µM
COc1ccccc1/C=C/C=C1\Oc2c(ccc(O)c2CN(C)C)C1=O	EPAC1 agonist inconclusive, USP1 inh 25µM, EPAC2 ag inconclusive
CC(=O)NC(c1ccc(C)cc1)c1cc(Cl)c2cccnc2c1O (configuration not stated)	EPAC2 antagonist 40µM
O=C(Cc1ccc(Cl)cc1)Nc1cccc(C(=O)Nc2ccccc2C(=O)O)c1	EPAC1 antag 100µM
CC(=O)Nc1ccc(Nc2nc3ccccc3nc2NS(=O)(=O)c2ccc(Cl)c([N+](=O)[O-])c2)cc1	EPAC2 antagonist 79µM, USP1 inh inconclusive, EPAC1 antag inconclusive
CC1CC(C)CN(S(=O)(=O)c2ccc3c(c2)CCN3C(=O)CCC(=O)O)C1 (configuration not stated)	none
NC(=S)N=Nc1c(O)n(CC(=O)Nc2ccccc2)c2ccccc12	none
COc1ccc(Nc2nc(Nc3ccc(OC)cc3OC)nc(N3CCOCC3)n2)c(OC)c1	none (no result: EPAC1 agonist, EPAC2 antagonist, EPAC2 ag, EPAC1 antag)
CC(=O)CSc1nc(-c2ccccc2)[nH]c1S(=O)(=O)c1ccc(C)cc1	none (no result: EPAC1 agonist, EPAC2 antagonist, EPAC2 ag, EPAC1 antag)
CC(C)C(=O)NC(c1ccccc1)c1cc([N+](=O)[O-])c2cccnc2c1O (configuration not stated)	EPAC1 antag 56µM
O=C1c2ccccc2C(=O)C12OC2c1cccc2ccccc12 (configuration not stated)	EPAC2 antagonist inconclusive, USP1 inh 14µM, EPAC1 antag inconclusive
Cn1c2nc(=O)n(-c3ccccc3)c(=O)c-2nc2c1CCCC2	EPAC1 agonist inconclusive, USP1 inh 14µM
Oc1ccccc1C=NNC(=S)NN=Cc1ccccc1O	EPAC1 antag 79µM
COc1cc(OC)c2c(O)c3c(c(-c4c5c(c(O)c6c(OC)cc(OC)cc46)CO[C@@H](C)[C@H]5O)c2c1)[C@H](O)[C@H](C)OC3	USP1 inh inconclusive, EPAC1 antag 35µM
CCOC(=O)C1=C(C)NC(C)=C(C(=O)OC)C1c1ccco1 (configuration not stated)	none
CC(=O)c1ccc(N2CCN(C(=O)C3CCN(S(=O)(=O)c4ccc(Br)s4)CC3)CC2)cc1	none (no result: EPAC1 agonist, EPAC2 antagonist, EPAC2 ag, EPAC1 antag)
CC(C)OCCCn1c(SCc2cccc(Br)c2)nc2c(sc3ccccc32)c1=O	none (no result: EPAC1 agonist, EPAC2 antagonist, EPAC2 ag, EPAC1 antag)
COc1ccc(CNC(=O)CN2C(=O)COc3ccc(S(=O)(=O)N4CCCCCC4)cc32)cc1	none (no result: EPAC1 agonist, EPAC2 antagonist, EPAC2 ag, EPAC1 antag)
Cc1ccc2c(c1C)-c1c(ccc(C)c1C)C(=O)C2=O	EPAC2 antagonist inconclusive, USP1 inh 8.9µM
CC1CC1c1ccc(/C=C(\C#N)C(=O)Nc2cc(Cl)ccc2Cl)o1 (configuration not stated)	EPAC1 agonist 89µM, USP1 inh inconclusive
O=c1c2ccccc2nc(/C=C/c2ccccc2)n1CCc1ccccc1	none
CC1=C(SCc2ccccc2)C(=O)c2ccccc2C1=O	EPAC2 antagonist inconclusive, USP1 inh 16µM, EPAC1 antag inconclusive
Oc1cccc(/C=N/NC(=S)Nc2cccnc2)c1O	EPAC1 antag 11µM
Cc1cc2ccccn2c1C(=O)c1ccccc1F	EPAC2 antagonist 45µM
CCOC(=O)c1ccc2c(c1)N(C)C(=O)c1ccccc1S2	none
O=C(N/N=C/c1c(F)cccc1Cl)C1CC1	none
Cc1cccc(C(=O)NNc2ncnc3c2cnn3-c2ccc(C)cc2C)c1	none (no result: EPAC1 agonist, EPAC2 antagonist, EPAC2 ag, EPAC1 antag)
O=S(=O)(Nc1ccccc1-c1ccccc1)c1ccccc1	EPAC2 antagonist 50µM, USP1 inh inconclusive
O=C1NC(=Nc2ccccc2Cl)S/C1=C\c1cc([N+](=O)[O-])ccc1O	EPAC2 antagonist 18µM, USP1 inh inconclusive, EPAC1 antag 79µM
COc1ccccc1Cn1c(=O)oc2ccc(C)cc21	EPAC2 antagonist 28µM
CC1CC(=O)c2c(cc3c(-c4c(O)cc(O)c5c(O)c6c(cc45)OC(C)CC6=O)c(O)cc(O)c3c2O)O1 (configuration not stated)	USP1 inh 32µM, EPAC1 antag inconclusive
Nc1ccc(N(CCO)CCO)cc1	USP1 inh 8.9µM
CC(/C=C1\SC(=S)N(CCC(=O)Nc2cccc(C(=O)O)c2)C1=O)=C\c1ccccc1	EPAC2 antagonist inconclusive, EPAC1 antag 79µM
Cc1ccc2c(c1)c(=O)c1ccccc1n2CCCC(=O)Nc1ccc(C)c(F)c1	none (no result: EPAC1 agonist, EPAC2 antagonist, EPAC2 ag, EPAC1 antag)
COc1ccccc1/C=C1\SC(=S)N(CCC(=O)Nc2ccc(C(=O)O)c(O)c2)C1=O	EPAC1 antag 50µM
